# About 13,000 (3.2%) of roughly 400,000 compounds were called active. Inconclusive results (about 18%) are left out. Calls follow the shape of the dose curve; as a rule, active = well fitted cell-killing curve with a large enough effect; inconclusive = small, poorly fitted or top-dose-only effect, or effect the other way; inactive = flat fitted curve, though single readings scatter. The full list was thinned out, with actives kept by preference.
# Experiment: qHTS assay for MDR1-selective chemotherapeutics: Primary screen using the drug-selected MDR subline cells KB-V1; also: nearly all actives have a fitted effect of over 60% in size
# Details: KB-V1 MDR cells viability, CellTiter-Glo, 72 h; series mostly up to 46.1 µM; activity change, negative = cytotoxicity: at the top concentration
# From the text: A prime difficulty in effectively treating cancer is the development of cellular resistance to multiple structurally unrelated anticancer drugs, a phenomenon known as multidrug resistance (MDR). […] Numerous strategies to overcome P-gp-mediated MDR have been explored, including the design of drugs that evade recognition and efflux, and development of inhibitors to block efflux and restore drug accumulation. […] An alternative approach is to exploit resistance by identifying drugs that target MDR cells over the non-resistant parental cells from which they were selected. […] The development of MDR1-selective agents represents a new strategy for resolving multidrug resistance, as it remains a long-standing clinical challenge for cancer chemotherapy.
# Our goal is to identify compounds that selectively kill P-gp-expressing MDR cells. We will identify MDR1-selective compounds by comparing toxicity of compounds in the screening library against parental, drug-naive (KB-3-1) adenocarcinoma cells as well as their drug-selected MDR sub-line (KB-V1). The differential toxicity of compounds against these two cell lines will be used to identify MDR1-selective compounds, whose cytotoxicity is potentiated, rather than diminished, by P-gp expression. This assay will be utilized to conduct a quantitative high-throughput screen (qHTS) in collaboration with the NIH Chemical Genomics Center to identify selective agents, and probe hits arising from the screen will be validated using secondary assays and characterized through a well-established follow-up research program. This screen was run against the entire NCGC library collection of about 400,000 compounds.
# NIH Molecular Libraries Probe Production Network [MLPCN]
# NIH Chemical Genomics Center [NCGC]
# PI: Michael Gottesman, National Cancer Institute, NIH
# Briefly, 5 microL of media containing either KB-V1 cells (columns 1-2, 4-48) are dispensed into Greiner white, treated solid-bottom 1536-well assay plates (media-only control is added to column 3). Compounds are then transferred via Kalypsys pin tool equipped with 1536-pin array (10 nL slotted pins, V&P Scientific, San Diego, CA). Following addition of compound, the plates are incubated at 37 degrees C for 72 hours. CellTiter-Glo (2.5 µL/well) is then added, and the plates are read in a ViewLux reader (Perkin-Elmer, clear luminescence filter, 1 second exposure, 1x binning) following a 10 minute incubation. All cells are dispensed in DMEM phenol-red free media containing 10% FBS.
# Library plates were screened starting from the lowest and proceeding to the highest concentration. Vehicle-only plates, with DMSO being pin-transferred to columns 5-48, will be inserted uniformly at the beginning and the end of each library in order to monitor and record any shifts in the background, which can be affected by reagent dispensers or loss in enzyme activity over time. Screening data will be corrected, normalized, and concentration-effect relationships will be derived by using publicly-available NCGC, NCATS curve fitting algorithms (http://ncgc.nih.gov/pub/openhts).
# % is scaled to controls: 0 for no effect and ±100 for the full control effect; potency is read from the fitted curve at half-maximal effect.
SMILES,"activity change, negative = cytotoxicity",Potency
CCOC(=O)CSc1nnc(-c2cccc(Br)c2)o1,17.9% (inactive),–
CCCCN1CC(N2CCN(Cc3cccc(C)c3)CC2)CS1(=O)=O (stereo not given),-5.98% (inactive),–
COc1cccc(C(O)c2nc(-c3ccc(C)c(C)c3)cs2)c1 (stereo not given),-4.18% (inactive),–
CN(CCO)C(=O)c1nc[nH]c1C(=O)N(C)Cc1ccccc1,-5.16% (inactive),–
Cc1cccc(CSc2nnc(Cn3c(=O)sc4ccccc43)n2C)c1,-15.3% (inactive),–
CCCCCc1c(Cc2ccccc2)ncn1CCc1ccccc1OC,-27.9% (inactive),–
CC1(C)Cc2c(C#N)c(SCc3nc4ccccc4[nH]3)nc(N3CCOCC3)c2CO1,–,9.2 µM (active)
Cc1ccc(Oc2c(C(F)(F)F)oc3c(CN4CCCCC4)c(O)ccc3c2=O)cc1,-0.449% (inactive),–
CSc1n[nH]c(-c2ccco2)n1,-8.81% (inactive),–
O=S(=O)(Nc1ccc2nc(N3CCOCC3)sc2c1)c1ccccc1,-27.7% (inactive),–
CCc1ccc(-c2cc(C(=O)NN3CCN(C)CC3)c3ccccc3n2)cc1,9.05% (inactive),–
O=C(Nc1ccc(Cl)c(C(F)(F)F)c1)C1Cc2c(-c3ccccc3Oc3ccccc3)ccnc2O1 (stereo not given),3.66% (inactive),–
O=S1(=O)CC(N2CCN(Cc3ccccc3F)CC2)CN1Cc1cn(Cc2cccc(C(F)(F)F)c2)nn1 (stereo not given),6.44% (inactive),–
Cc1ccc(NC(=O)c2cc3ccccc3o2)cc1,5.73% (inactive),–
CN(CCC#N)c1ccc(C=O)cc1,-7.28% (inactive),–
COc1ccc(S(=O)(=O)NC(=O)C2(C)CCN2C(=O)COc2ccc(Cl)cc2)cc1 (stereo not given),4.3% (inactive),–
C[N+](C)(C)CCNC(=O)c1c[nH]c2ccccc12,19% (inactive),–
COc1ccc(C(=O)/C=C/c2ccc(OC3CSC3)cc2)cc1,-14.1% (inactive),–
O=C(COC(=O)/C=C/c1ccc(Cl)cc1)NC1CCS(=O)(=O)C1 (stereo not given),16.4% (inactive),–
COc1cc(OC)c(NC(=O)N2CC3CCCN3c3ccccc32)cc1Cl (stereo not given),-18% (inactive),–

SMILES,"activity change, negative = cytotoxicity",Potency
Cc1ccc(/C=N/NC(=O)CSc2nc3ccccc3o2)cc1,5.24% (inactive),–
Cc1ccc(S(=O)(=O)N2CCN(C(=O)CCC(=O)NC3CCCc4ccccc43)CC2)cc1 (stereo not given),–,23.1 µM (active)
CC1(Cc2ccccc2C#N)C(=O)Nc2ccc(-c3ccc4[nH]ccc4c3)cc21 (stereo not given),–,6.51 µM (active)
O=C(CN1C(=O)NC(Cc2ccccc2)(Cc2ccccc2)C1=O)NCC1CCCCC1,–,20.6 µM (active)
COc1ccc(CN2C(=O)CC(Cc3ccc(C)cc3)C2=O)cc1OC (stereo not given),–,18.4 µM (active)
COc1ccc(C)cc1S(=O)(=O)NC1CCCCC1,0.661% (inactive),–
CC1(C)CC2CC(C)(CN2c2ncnc3ccc(Br)cc23)C1 (stereo not given),–,2.59 µM (active)
Cc1nn(CC(=O)NCc2ccccn2)c(C)c1[N+](=O)[O-],19.4% (inactive),–
O=C(CSc1oc(-c2ccccc2)nc1S(=O)(=O)c1ccc(Br)cc1)NC1CCCCC1,2.61% (inactive),–
CN(C)c1ccc(/C=C/C(=O)c2ccc(C(C)(C)C)cc2)cc1[N+](=O)[O-],–,18.4 µM (active)
O=C(c1ccco1)N(Cc1cccs1)c1ccc(O)cc1,-11.9% (inactive),–
COc1cc(S(=O)(=O)N(Cc2cccs2)C2CC2)ccc1-n1cnnn1,–,4.61 µM (active)
O=C(NC(c1ccco1)c1cc(Cl)c2cccnc2c1O)c1ccccc1 (stereo not given),-9.61% (inactive),–
CC(=O)NC(c1ccccc1)c1nc(-c2cccc(C(C)C)c2)cs1 (stereo not given),-17.7% (inactive),–
Cc1cccc(CNC(=O)c2cnc3sc(N4CCCCC4)nn3c2=O)c1,0% (inactive),–
CCC(C(=O)Nc1cccc(Cl)c1C)n1nc(-c2ccc(C)cc2)ccc1=O (stereo not given),0% (inactive),–
NS(=O)(=O)c1ccc(CNC(=O)c2cc(S(=O)(=O)N3CCOCC3)ccc2N2CCCC2)cc1,8% (inactive),–
COc1ccc(C2CC(c3cccc(OC)c3)=NN2c2ccc(S(N)(=O)=O)cc2)cc1 (stereo not given),10.7% (inactive),–
CS(=O)c1ccc(/C=C2\C=Cc3ccccc32)cc1 (stereo not given),0% (inactive),–
O=C(CSc1nc2ccccc2o1)N1CCN(c2ccccc2)CC1,2.2% (inactive),–

SMILES,"activity change, negative = cytotoxicity",Potency
Nc1cccc(-c2cncc(N3CCN(Cc4ccccn4)CC3)n2)c1,6.36% (inactive),–
COc1cc(CCN=Cc2ccccc2O)c([N+](=O)[O-])cc1OC,-0.961% (inactive),–
COc1cc(C)c(CN2CCN(C(=O)CCC(=O)c3ccc(C)s3)CC2)cc1OC,-26.6% (inactive),–
COc1cccc(/C=N/NC(=O)c2cccc([N+](=O)[O-])c2)c1OS(=O)(=O)c1ccc(C)cc1,–,16.4 µM (active)
O=C1c2ccccc2NC(c2ccc(-c3cccc(Cl)c3)o2)N1O (stereo not given),–,4.61 µM (active)
CC(C)CC1C(=O)N(Cc2cn(CC3CCCCC3)nn2)CCS(=O)(=O)N1Cc1ccc(-c2ccc(Cl)cc2)cc1 (stereo not given),-22.9% (inactive),–
CCCCNC(=O)CSc1nc2ccc(NC(=O)CSc3nnc(COc4ccccc4C)n3C)cc2s1,-28.6% (inactive),–
CC(=O)c1cccc(-c2cnc3c(NC=O)cc(-c4ccc(N5CCN(C)CC5)cc4)cn23)c1,1% (inactive),–
CCOC(=O)c1c(C)[nH]c(C)c1S(=O)(=O)N1CCCC(C(=O)NCc2ccccc2Cl)C1 (stereo not given),27.7% (inactive),–
CCOC(=O)C1(CCOc2ccccc2)CCN(Cc2cc(OC)c(O)cc2Cl)CC1,-24.4% (inactive),–
Cc1nc(SCC(=O)N2CCc3ccccc3C2)c2c(C)c(C)sc2n1,–,18.4 µM (active)
Cc1cc(C)c2c(=O)n3c(nc2c1)C(CC(C)C)NC(=O)c1cc2ccccc2cc1-3 (stereo not given),-6.74% (inactive),–
Cc1onc(NC(=O)c2ccc([N+](=O)[O-])o2)c1Br,0% (inactive),–
COc1cc(OC)c(NC(=O)c2nc(-c3ccncc3)no2)cc1Cl,7.86% (inactive),–
Nc1[nH]c(C(=O)c2ccccc2)c(-c2ccc(Br)cc2)c1C(=O)NC1CC1,-35% (inactive),–
O=C(Nc1ccc(Br)cc1)c1ccc(Br)c(S(=O)(=O)NCc2ccccc2)c1,–,13 µM (active)
CNc1cnc(-c2cc(OC)c(OC)c(OC)c2)cn1,6.28% (inactive),–
Cc1ccc2cccc(NC(=O)C(C)Oc3ccc(C)c(C)c3)c2n1 (stereo not given),0.037% (inactive),–
CC(=O)Nc1ccc(-c2ccnc3c2CC(C(=O)NC(C)C)O3)cc1 (stereo not given),-3.89% (inactive),–
CCOC(=O)C1(C)CCCN(C(=O)c2ccc(N(C)C)cc2)C1 (stereo not given),3.14% (inactive),–
